Bioassay records: PubChem, National Center for Advancing Translational Sciences (NCATS)
p53 reactivator: restores transcriptional activity of mutant p53; H1299 p53-A138V BP100-luciferase reporter, luminescence, 24 h; Potency, µM (highest dose often 92.2 µM), most hits filed as activators; actives 0.063% (n = 320,000); AID 504706; also: nearly all actives have a fitted effect of over 45% in size
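H1299 (p53-null), stable ts p53-A138V + BP100-Luc; 1000 cells/well, Opti-MEM/10% FBS; cpd 4 pt, 1:5; 24 h, 37 deg C, 5% CO2; detection reagent 10 min RT; luminescence.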
CtBP-E1A blk: CtBP/E1A binding inhibition; activity change, % (no concentration beside the values); actives 0.49% (n = 340,000); AlphaScreen GST-E1A/His-CtBP binding, 1536-well; stronger effect = lower value; AID 651724; in the data active = activity change below about -65%; inconclusive = mostly about -30% to -63%
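Homogeneous bead-based format: GST-tagged E1A captured on glutathione donor beads, His-tagged CtBP on nickel acceptor beads; compounds precede bead addition by 2 h at 37 °C.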
Gal4-VP16 FLuc: counter-screen for ROR gamma inhibitors: Gal4-VP16 reporter. Drosophila S2 Gal4-VP16 UAS-luciferase, luminescence, 20 h. Potency, µM (highest dose often 53.6 µM), most hits filed as inhibitors. actives 3.5% (n = 310,000). AID 2546;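 also: Gal4-VP16 expression switched on by copper sulfate through the metallothionein promoter; nearly all actives have a fitted effect of over 50% in size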
RORgamma inh: blocks mouse ROR gamma transcriptional activity | Potency, µM (highest dose often 53.6 µM), most hits filed as inhibitors | actives 5.4% (n = 310,000) | P51450 | Drosophila S2 Gal4-RORgamma UAS-luciferase reporter, 20 h | AID 2551; also: nearly all actives have a fitted effect of over 60% in size
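A Gal4/UAS one-hybrid system in insect cells: metallothionein-promoter Gal4–ROR gamma fusion plus Photinus luciferase reporter. Copper sulfate 700 uM final, 20 hr ambient incubation, luminescent detection after 10 min with reagent.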
Six1-Eya2 inh: Six1/Eya2 interaction inhibition. actives 0.56% (n = 360,000). AlphaScreen GST-Six1/His-Eya2 binding, biochemical; stronger effect = lower value. AID 651725. Q15475+O00167. activity change, % (test concentration not listed); in the data active = activity change below about -65%; inconclusive = mostly about -30% to -63%
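Compounds are tested against tagged Six1 and Eya2 proteins bridged by glutathione donor and nickel acceptor beads; after a one-hour incubation at 37 °C without light, AlphaScreen emission is recorded.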
Hits are given with their value; - = inactive; ? = inconclusive; . = no result shown; [ ] = dose if it differs, or a comment. A selection: hits, their analogues and other compounds. The true share with any hit is near 5.4%. Unless noted, calls follow the shape of the dose curve; as a rule, active = well fitted curve in the direction sought with a large enough effect; inconclusive = small, poorly fitted or top-dose-only effect, or another doubt; inactive = no such curve, though single readings can be large; an effect the other way counts as inactive or inconclusive.

SMILES | p53 reactivator | CtBP-E1A blk | Gal4-VP16 FLuc | RORgamma inh | Six1-Eya2 inh
CCN(CC(=O)Nc1ccccc1Br)C1CCCCC1 | - | - | - | - | -
Cc1cc(-n2c(C)cc(C(=O)CN3C(=O)C(=O)N(C)C3=O)c2C)no1 | - | . | . | . | -
C=CCNC(=S)N/N=C/c1ccccc1OCCOc1ccccc1 | - | - | 5µM | 2.5µM | -
O=C(Nc1ccccc1)Nc1nc(-c2ccc(F)cc2)cs1 | - | - | - | - | -
CC(C)NC(=O)c1cc(C2CCCCN2C(=O)c2cc(C(C)(C)C)nn2C)on1 (stereo not drawn) | . | - | . | . | -
Cc1ccccc1NC(=S)NC(=O)/C=C/c1ccco1 | - | - | 13µM | ? | -
Cc1ccc2oc(-c3ccccc3)c(O)c(=O)c2c1 | . | . | 14.1µM | 6.31µM | .
c1ccc(-c2nc(NCCCn3ccnc3)c3oc4ccccc4c3n2)cc1 | - | -68 | - | - | ?
CC(NCCC1(Cc2ccccc2Cl)CCOC(C)(C)C1)c1cccs1 (stereo not drawn) | - | - | - | - | -
Cc1cccc(NC(=O)c2ccc3ccccc3n2)c1C | ? | - | ? | 1.8µM | -
O=C(Cn1nc(Cc2ccncc2)c2ccccc2c1=O)N1CCc2ccccc2C1 | - | -68 | - | - | -
COC(=O)/C=C/C(=O)Nc1cccnc1 | - | - | - | 11µM | -
Cc1ccc2[nH]c3c(c2c1)CC/C(=C/c1ccccc1)C3=O | ? | - | 6.31µM | 3.98µM | -
Cc1ccccc1NC(=S)NCCc1ccccn1 | - | - | ? | 16µM | -
COc1ccc(C=C2C=C(C(C)(C)C)C(=O)C(C(C)(C)C)=C2)cc1OC | - | - | 4.5µM | 7.1µM | -
CSc1ccccc1NC(=S)N/N=C/c1cccn1Cc1cccc(C)c1 | - | - | 5.01µM | 0.891µM | -
COc1cc([N+](=O)[O-])cc(/C=N/NC(=O)C(C)Nc2cccc(C)c2)c1O (stereo not drawn) | - | ? | 1.12µM | 0.891µM | -
O=C(Nc1nccs1)c1ccccc1Br | . | . | - | - | -
COc1cc(/C(O)=C(\C#N)c2nc3ccccc3[nH]2)cc(OC)c1OC | . | . | ? | 11µM | -
COc1ccc(C)cc1NC(=O)c1ccoc1C | - | - | - | - | -
CC1CCN(Cc2c(C(=O)N/N=C/c3cc(Cl)ccc3O)nnn2-c2nonc2N)CC1 | - | - | 4.5µM | 3.5µM | -
COc1ccccc1Nc1nnc(Cc2ccccc2)c(=O)[nH]1 | - | - | - | - | -
O=C1C=C(NCc2ccccc2)CCC1 | - | - | - | - | -
c1cncc(-c2nc(NCCCn3ccnc3)c3ccccc3n2)c1 | - | - | - | - | -73
Cn1cc(/C=N/NC(=O)c2ccc(C#N)cc2F)c2ccccc21 | - | - | ? | 5.01µM | -
SMILES | p53 reactivator | CtBP-E1A blk | Gal4-VP16 FLuc | RORgamma inh | Six1-Eya2 inh
C=CCOc1c(Cl)cc(CNn2cn[nH]c2=S)cc1OC | - | . | ? | 8.91µM | -
CCn1c(/C=C/c2ccccc2)nc2ccccc21 | - | - | ? | 16µM | -
CCN(CC)S(=O)(=O)c1ccc(NC(=S)NC(=O)CC(C)C)cc1 | - | - | ? | ? | -
Cc1onc(-c2ccccc2)c1C(=O)c1c[nH]c(C(=O)NCc2ccccn2)c1 | - | - | - | - | -
Cc1cc(C)cc(NC(=S)N2CCC(c3nc4ccccc4s3)CC2)c1 | - | - | 11µM | 4.5µM | -
COc1ccc(C)cc1S(=O)(=O)Nc1ccc2c(c1)OCO2 | - | . | - | - | -
CCCn1c(CN2CCN(C)CC2)nc2ccccc21 | - | - | - | - | -
COC(=O)[C@H](C)NC(=O)C/C=C\[C@@H](C)[C@@H](CO)OC | . | . | -[10 µM] | -[10 µM] | .
O=C(c1ccc(Cn2c(=S)[nH]c3ccccc3c2=O)cc1)N1CCN(c2ccccn2)CC1 | - | - | ? | 11.2µM | -
CCN(Cc1ccncc1)C(=O)c1cc(COc2c(F)cccc2F)on1 | - | - | - | - | -
CCOc1cccc(-c2cc(NCCc3ccccn3)n3nccc3n2)c1 | . | - | . | . | -
CCCc1ccc(Oc2coc3cc(OCC(=O)Nc4ccccc4C)ccc3c2=O)cc1 | - | - | ? | ? | -
Cc1ccc(NC(=S)NC(NC(=O)c2ccco2)C(Cl)(Cl)Cl)cc1 (stereo not drawn) | - | - | 7.1µM | 11µM | -
Cc1cc(/C=C2/NC(=O)NC2=O)c(C)n1-c1sc2c(c1C#N)CCCC2 | - | - | - | 11µM | -
COc1ccc(C(C)(C)C)cc1NC(=O)c1ccoc1C | - | - | ? | 2.2µM | -
Cc1ccc(Nc2nnc(SCC(=O)NCC3CCCO3)s2)cc1C (stereo not drawn) | - | -77 | . | . | -68
CCCNC(=S)NCc1ccc(Cl)cc1 | ? | - | - | 10µM | -
COC(=O)Cc1ccc(NC(=S)NCc2ccccc2Cl)cc1 | - | - | ? | ? | -
OCC1CCCN(C(=S)Nc2ccc(Nc3ccccc3)cc2)C1 (stereo not drawn) | - | ? | 7.9µM | 7.1µM | -
O=c1cc[nH]c2c1ccc1c(=O)cc[nH]c12 | - | -86 | - | - | -75
O=C(NC1=NCCS1)c1cc(-c2cccs2)nc2ccccc12 | - | - | ? | 25µM | -
O=C(CNC(=O)c1ccc(Br)cc1)c1ccccc1 | - | - | - | 12.6µM | -
CC1CC(C)(C)NC(=S)O1 (stereo not drawn) | - | - | - | - | -
NCCCCCCCCCCNS(=O)(=O)c1cccc2c(Cl)cccc12 | . | . | 32µM | ? | .
COc1cc(C2c3cc4c(cc3OC(C)(N3CCCC3)C2C)OCO4)cc(OC)c1OC (stereo not drawn) | . | - | . | . | -
SMILES | p53 reactivator | CtBP-E1A blk | Gal4-VP16 FLuc | RORgamma inh | Six1-Eya2 inh
Fc1ccc(-c2n[nH]c(=S)n2Cc2ccccc2)cc1 | - | - | 11µM | 2.8µM | -
Cc1ccc(C(=O)Nc2nnc(-c3ccco3)o2)cc1C | ? | - | 0.891µM | 0.631µM | -
O=C1CC(c2ccccc2)NC(=S)N1 (stereo not drawn) | . | - | . | . | -
COc1ccc(F)cc1C(=O)C1CCCN(C(=O)c2cccc(N(C)C)c2)C1 (stereo not drawn) | - | - | - | ? | -
COC(C(=O)Nc1ccc(Cl)cc1C)c1ccccc1 (stereo not drawn) | - | - | - | - | -
COC(=O)c1cccc(NC(=S)N2CCCCC2)c1 | - | - | - | - | -
